Source: PubChem
S2 tox: reduces viability in counter-screen for ATXN expression inhibitors. S2 cells (HEK-293 line with an ATXN2-luciferase reporter) viability, CellTiter-Fluor protease fluorescence, 24 h. Potency, µM (highest dose often 56.7 µM), usual class: cytotoxic. actives 0.49% (n = 400,000); note: potency is the fitted concentration of half-maximal effect; nearly all actives have a fitted effect of over 40% in size
DRD3 agonist: activates the human D3 dopamine receptor; D3R DiscoveRx beta-arrestin cells, luminescence, 90 min; max activation, %; actives 0.58% (n = 410,000); AID 652048; in the data active = max activation above about 30%; note: 0% is about no effect
Target sequence (P35462 whole entry, looked up): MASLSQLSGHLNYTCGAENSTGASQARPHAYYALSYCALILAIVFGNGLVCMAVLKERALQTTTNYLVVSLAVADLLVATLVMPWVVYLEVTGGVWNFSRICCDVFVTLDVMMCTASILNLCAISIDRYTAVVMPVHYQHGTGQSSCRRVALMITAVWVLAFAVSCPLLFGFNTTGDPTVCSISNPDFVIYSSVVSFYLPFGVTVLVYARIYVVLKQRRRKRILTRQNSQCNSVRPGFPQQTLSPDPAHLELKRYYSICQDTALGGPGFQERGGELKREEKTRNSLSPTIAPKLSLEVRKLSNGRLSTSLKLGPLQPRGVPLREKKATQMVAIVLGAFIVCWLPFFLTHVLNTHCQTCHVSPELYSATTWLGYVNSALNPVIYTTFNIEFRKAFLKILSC
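Agonist mode: compounds and dopamine controls were applied to plated cells for 90 min at 37 degrees C after an overnight attachment at 1500 cells/well. Luminescent read-out followed 30 - 60 minutes at room temperature with DiscoveRx detection reagent.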
ATXN2 expr inh: ATXN2 expression inhibition; HEK-293 ATXN2-luciferase reporter, luminescence, 24 h; Potency, µM (series often up to 57 µM), for the others: top-dose activity change, negative = inhibition, usual class: inhibitors; actives 0.72% (n = 360,000); AID 1745845; note: potency is the fitted concentration of half-maximal effect; % is set by controls: 0 for no effect and ±100 for the full control effect; nearly all actives have a fitted effect of over 55% in size
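ATXN2-luciferase reporter cells (luciferase flanked by upstream and downstream ATXN2 gene portions) were treated 24 h at 37 °C with compounds at up to 57 uM. SteadyGlo luminescence gave expression; GF-AFC fluorescence gave viability.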
HepG2 viability: kills HepG2 cells in TGF-b inhibitor counter-screen; AID 588856; HepG2 CAGA-GFP viability, ATP luminescence, 18 h; Potency, µM (titrated, usually from 46.1 µM), for inactives: at the top dose activity change, negative = cytotoxicity, most hits filed as cytotoxic; actives 0.76% (n = 410,000); note: potency is the fitted concentration of half-maximal effect
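CellTiter-Glo luminescence gave cytotoxicity after 18 hours at 37 degrees C. The cells were HepG2 CAGA-GFP in 1% FBS DMEM, stimulated with 500 pg/mL TGF-beta after compound addition. %Activity was normalised to no-cell wells (complete cell-killing) and DMSO (no toxicity), and curves were fitted and classified.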
TGFb inhibitor: inhibitors of TGF-b signaling. actives 1.2% (n = 410,000). HepG2 CAGA-GFP TGF-b/SMAD3 reporter, GFP fluorescence, 18 h; TGF-beta stimulated, 500 pg/mL final. Potency, µM (titrated, usually from 46.1 µM), without a hit: at the highest dose activity, negative = inhibition, hits mostly inhibitors; note: potency is the fitted concentration of half-maximal effect; % is set by controls: 0 for no effect and ±100 for the full control effect; nearly all actives have a fitted effect of over 65% in size
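Read-out: total well GFP (ex488/em500-530) summed from mean per-cell fluorescence. Cells: HEPG2 CAGA-GFP, 1% FBS DMEM, 18 h at 37 degrees C with 500 pg/mL final TGF-beta. Unstimulated wells served as the full-inhibition control; stimulated DMSO wells = 0%.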
D3 antag: antagonists of human D3 dopamine receptor | max response, negative = inhibition, % | actives 2.5% (n = 360,000) | P35462 | D3R cells, DiscoveRx beta-arrestin luminescence, antagonist mode; hits give low values; in the data active = max response below about -50%; inconclusive = no clear call, values can overlap the other calls; note: % is set by controls: 0 for no effect and ±100 for the full control effect
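Cells expressing the human receptor were seeded at 1500 cells/well, incubated overnight at 37 degrees C in 5% CO2, then exposed to library compounds with dopamine controls for 90 minutes at 37 degrees C before luminescent detection.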
* hit, by the source's call; ! = a repeat was not active; [ ] = remark or other dose. Compounds with a hit are over-represented: about 4.8% of the library has one in this group of screens. Unless noted, calls come from the whole dose curve; as a rule, active = well fitted curve in the direction sought with a large enough effect; inconclusive = small, poorly fitted or top-dose-only effect, or another doubt; inactive = no such curve, though single readings can be large; an effect the other way counts as inactive or inconclusive.

How did O=C1OCC2=C1C(c1ccc(F)cc1)c1cc3c(cc1N2)OCO3 (configuration not stated) do in these assays?
S2 tox: inconclusive; DRD3 agonist: -12; ATXN2 expr inh: inconclusive; HepG2 viability: 5%; TGFb inhibitor: inconclusive; D3 antag: -21

How did NC(=O)CC(NC(=O)Cc1cccc2ccccc12)c1ccc(NCc2ccc(F)cc2)c([N+](=O)[O-])c1 (configuration not stated) do in these assays?
S2 tox: inconclusive; DRD3 agonist: -35; ATXN2 expr inh: -24%; HepG2 viability: -18%; TGFb inhibitor: -4%; D3 antag: -60*

What do the screens show for `O=S(=O)(c1ccc(OCC(O)CN2CCC(Cc3ccccc3)CC2)cc1)N1CCOCC1` (configuration not stated)?
S2 tox: inactive; DRD3 agonist: -32; ATXN2 expr inh: -12%; HepG2 viability: -22%; TGFb inhibitor: -7%; D3 antag: -59*

How did Cc1cccc(C)c1NC(=O)c1nc(SC(C)C)ncc1Cl do in these assays?
S2 tox: inactive; DRD3 agonist: 45*; ATXN2 expr inh: -13%; HepG2 viability: -11%; TGFb inhibitor: -19%

Results for Cn1c(SCc2nc(-c3ccccc3)no2)nnc1-c1cccs1 ?
S2 tox: inactive; DRD3 agonist: 32*; ATXN2 expr inh: 2%; HepG2 viability: 0%; TGFb inhibitor: 25%; D3 antag: 11

Results for Oc1ccccc1-c1nc2cnccn2c1Nc1ccc(Cl)cc1 ?
S2 tox: inconclusive; DRD3 agonist: 7; ATXN2 expr inh: inconclusive; HepG2 viability: -106%; TGFb inhibitor: 6.3µM*

How did CC1=CC2=C(OC1N(C)C)c1cccc3cccc(c13)C2=O (configuration not stated) do in these assays?
S2 tox: inactive; DRD3 agonist: -11; ATXN2 expr inh: -3%; HepG2 viability: -10%; TGFb inhibitor: inconclusive; D3 antag: -52*

Results for CCOc1ccc(N(CC)S(=O)(=O)N2CCCC(C(=O)NCc3ccccc3Cl)C2)cc1 (configuration not stated) ?
DRD3 agonist: -14; HepG2 viability: -17%; TGFb inhibitor: inconclusive

How did C=CCN1CCc2cc(O)c(O)cc2C(c2ccccc2)C1 (configuration not stated) do in these assays?
S2 tox: inactive; DRD3 agonist: 139*; ATXN2 expr inh: 4%; HepG2 viability: 1%; TGFb inhibitor: -2%; D3 antag: 32

What do the screens show for `CCOC(=O)c1noc2nc(C)n(CC(=O)Nc3cccc(OC)c3)c(=O)c12`?
S2 tox: inactive; DRD3 agonist: -14; ATXN2 expr inh: 0%; HepG2 viability: -24%; TGFb inhibitor: 12%

Results for CC(=O)Nc1cn(-c2ccccc2)nc1-c1ccccc1 ?
S2 tox: inactive; DRD3 agonist: 3; ATXN2 expr inh: -19%[11.3 µM]; HepG2 viability: -9%; TGFb inhibitor: -2%; D3 antag: -12

How did NC(=S)NN=C1c2cc(OCCN3CCOCC3)ccc2-c2ccc(OCCN3CCOCC3)cc21 do in these assays?
DRD3 agonist: 5; ATXN2 expr inh: 7.9µM*; HepG2 viability: -60%; TGFb inhibitor: inconclusive; D3 antag: 2

What do the screens show for `O=C(C1CCN(c2ncnc3c2nc2n3CCCCC2)CC1)N1CCN(c2cccc(Cl)c2)CC1`?
S2 tox: 18µM*; DRD3 agonist: 10; HepG2 viability: -30%; TGFb inhibitor: inconclusive; D3 antag: 60

How did CCOc1ccc(NC(=O)CN2CCN(CC(=O)Nc3cccc(F)c3)CC2)cc1 do in these assays?
S2 tox: inactive; DRD3 agonist: 12; ATXN2 expr inh: 2%; HepG2 viability: 8%; TGFb inhibitor: -19%; D3 antag: inconclusive

What do the screens show for `CCn1c(COc2c(C)cccc2C)nnc1SCC(=O)N1CCN(c2ccccc2)CC1`?
S2 tox: inactive; DRD3 agonist: -1; ATXN2 expr inh: inconclusive; HepG2 viability: -4%; TGFb inhibitor: inconclusive; D3 antag: 17

Results for Cn1nnnc1Sc1ncnc2scc(-c3ccc(F)cc3)c12 ?
S2 tox: inconclusive; DRD3 agonist: 5; ATXN2 expr inh: inconclusive; HepG2 viability: 10µM*!; TGFb inhibitor: 11µM*; D3 antag: -57*

What do the screens show for `COc1ccccc1-c1cc(C(=O)NCc2cccs2)no1`?
S2 tox: inactive; DRD3 agonist: -8; ATXN2 expr inh: 5%; HepG2 viability: -8%; TGFb inhibitor: 0%; D3 antag: inconclusive

Results for S=C(NCCc1ccccc1)Nc1ccc(Cl)cc1 ?
S2 tox: inactive; DRD3 agonist: -7; ATXN2 expr inh: 40%; HepG2 viability: -45%; TGFb inhibitor: inconclusive; D3 antag: -15

How did Nc1nc(N)c2cc(Sc3ccc4ccccc4c3)ccc2n1 do in these assays?
S2 tox: inconclusive; DRD3 agonist: 1; ATXN2 expr inh: inconclusive; HepG2 viability: -179%; TGFb inhibitor: 11µM*; D3 antag: 26

How did CCOc1ccc(C(=O)CCC(=O)NNC(=O)CCN2CCN(c3ccccc3)CC2)cc1 do in these assays?
S2 tox: inconclusive; DRD3 agonist: -4; ATXN2 expr inh: -6%; HepG2 viability: 0%; TGFb inhibitor: 1%; D3 antag: -63*

Results for CCC(=O)OC1=C(C(C)=O)N(Cc2ccccc2)S(=O)(=O)c2ccccc21 ?
S2 tox: inactive; DRD3 agonist: 5; ATXN2 expr inh: 15%; HepG2 viability: -1%; TGFb inhibitor: 1%

How did CC1(C(=O)Nc2ccc(F)cc2F)CCN1C(=O)Cc1ccc(Cl)cc1Cl (configuration not stated) do in these assays?
S2 tox: inactive; DRD3 agonist: 78*; ATXN2 expr inh: -19%; HepG2 viability: 6%; TGFb inhibitor: -4%; D3 antag: 16

What do the screens show for `CCCNC(=O)NS(=O)(=O)c1ccc(Cl)cc1`?
S2 tox: inactive; DRD3 agonist: 1; ATXN2 expr inh: 4%; HepG2 viability: 0%; TGFb inhibitor: 0%; D3 antag: 20

What do the screens show for `Cc1nc(SCc2nc3ccc(Cl)cc3[nH]2)c2oc3ccccc3c2n1`?
S2 tox: inconclusive; ATXN2 expr inh: inconclusive; HepG2 viability: -15%; TGFb inhibitor: 7.9µM*

How did O=C(c1cc(-c2ccccc2)nc2ccccc12)N1N=C(C(F)F)CC1(O)C(F)F (configuration not stated) do in these assays?
S2 tox: inactive; DRD3 agonist: -2; ATXN2 expr inh: 5%; HepG2 viability: -33%; TGFb inhibitor: -12%; D3 antag: -9

How did O=c1c2ccccc2sc2c(CO)ccc(NCCN3CCCCC3)c12 do in these assays?
S2 tox: inconclusive; DRD3 agonist: -26; ATXN2 expr inh: 19µM*; HepG2 viability: -10%; TGFb inhibitor: inconclusive; D3 antag: inconclusive
